“And” between values parts separate entries of the source, which are not always exact repeats. Equal entries are not always repeated. The source made the active and inactive calls. A call without a number means that no potency is given here. Calls follow the shape of the dose curve; as a rule, active = well fitted cell-killing curve with a large enough effect in the repeat runs; inconclusive = weak or mixed curves, or effect the other way; inactive = flat fitted curve, though single readings scatter.
Potency is read from the fitted curve at half-maximal effect.

A short description of the assay: qHTS assay to identify small molecule HDAC inhibitors - cell viability counter screen (AID 1259365). Also: nearly all actives have a fitted effect of over 50% in size. As to conditions: HCT-116 viability, CellTiter-Glo ATP luminescence, 2 h; series mostly up to 92.4 µM. The text has this:
U.S. Tox21 Program National Center for Advancing Translational Sciences [NCATS] NIH Chemical Genomics Center [NCGC] U.S. Environmental Protection Agency [EPA] National Institutes of Environmental Health Sciences [NIEHS] National Toxicology Program [NTP] U.S. Food and Drug Administration [FDA] Tox21 Assay Overview: Histone deacetylases (HDACs) are a group of epigenetic enzymes that regulate gene expression by histone deacetylation. HDACs are capable of introducing epigenetic modifications and such aberrations contribute to the onset and progression of several human diseases, thus making HDACs a popular therapeutic target. For identifying endogenous class I/II HDAC inhibitors a homogenous, luminogenic HDAC I/II cell based assay was used to measure the relative activity of class I and II HDACs from cells. Wild type HCT-116 cells were used to screen Tox21 compound libraries for identifying class I/II HDAC inhibitors.
Tox21 Assay Protocol Summary: HCT-116 cells were dispensed at 1,500 per well in 5uL of culture medium into white solid bottom 1536-well plates (Greiner Bio-One, Monroe, NC) using a Multidrop Combi (Thermo Scientific, Waltham, MA) dispenser. The assay plates were incubated at 37 C and 5% CO2 for an overnight, and then 23nL of compounds dissolved in DMSO and positive control were transferred using a Pintool station (Wako, San Diego, CA). The assay plates were incubated at 37C and 5% CO2 for 2hr. After compound treatment, 4uL of CellTiter-Glo reagent (Promega Corporation, Madison, WI) was added to each well of the assay plates using Flying Reagent Dispenser (FRD, Aurora Discovery, San Diego, CA) and incubated the assay plates at room temperature for 30min. The luminescence signal was quantified using a ViewLux plate reader (Perkin Elmer, Shelton, CT).
(In general: qHTS replaces the single test concentration by a dilution series.)
Turning to `CC(C)CON=O`, the Potency entry was “inactive”.
For the compound `CCCCCCCCCC(CC)c1ccc(S(=O)(=O)O)cc1` (stereo not given), the Potency result was “inactive”.
The result for `Oc1ccc(Cl)cc1Cl` reads “inactive”; that for `Cc1cc(Cl)ccc1N=CN(C)C`, “inactive”.
For `c1ccc2c(c1)Nc1ccccc1S2`, the Potency result was “inactive”.
Next, `CCOP(=S)(OCC)SCSC(C)(C)C`: “inactive”.
The result for `O=C(O)CF` reads “inactive”; that for `COP(=O)(NC(C)=O)SC` (stereo not given), “inactive”.
In the case of `CC1=C(C(=O)Nc2ccccc2)SCCO1`, the Potency entry is “inactive”.
The result for `CCN(CC)C(=O)C(C)Oc1cccc2ccccc12` (stereo not given) reads “inactive”; that for `CC(C)(O)C(=O)Nc1ccc([N+](=O)[O-])c(C(F)(F)F)c1`, “inactive”; that for `ClCC(Cl)CCl`, “inactive”.
As for `CCCCC(C#N)(Cn1cncn1)c1ccc(Cl)cc1` (stereo not given), the Potency entry is “inactive”.
`CCOC(=O)c1ccccc1N`: the Potency entry was “inactive”.
Next, `CCC/C=N/O`: “inactive”.
The result for `CC[n+]1c(-c2ccccc2)c2cc(N)ccc2c2ccc(N)cc21` reads “inactive”.
Next, `O=S(=O)(O)C(F)(F)C(F)(F)C(F)(F)C(F)(F)C(F)(F)C(F)(F)C(F)(F)C(F)(F)F`: “inactive”.
With `Clc1cccc(Cl)c1`, the Potency result was “inactive”.
The result for `O=NN(c1ccccc1)c1ccccc1` reads “inactive”.
As to `Cn1c(-c2ccccc2)cc(-c2ccccc2)[n+]1C`, the Potency entry is “inactive”.
Turning to `CCCCCCCCCc1ccc(O)cc1`, the Potency entry was “inactive”.
On to `CN(C)P(=O)(N(C)C)N(C)C`, for which the Potency result is “inactive”.
On to `CC(C)COC(=O)c1ccccc1C(=O)OCC(C)C`, for which the Potency result was “inactive”.
Next, `NN=C(N)N`: “inactive”; `Clc1cccc(C(Cl)(Cl)Cl)n1`: “inactive”; `CCC(=O)Nc1ccc(Cl)c(Cl)c1`: “inactive”.
In the case of `CC(C)(O)C#N`, the Potency result was “inactive”.
As to `c1ccc(C2CO2)cc1` (stereo not given), the Potency result is “inactive”.
Next, `Nc1ccc([N+](=O)[O-])cc1N`: “inactive”; `Cc1ccc([N+](=O)[O-])cc1`: “inactive”; `COC(=O)Nc1nc2ccccc2[nH]1`: “inactive”.
Next, `COc1ccc(CO)cc1`: “inactive”; `CCC[CH2][Sn]([Cl])([CH2]CCC)[CH2]CCC`: 19.4 µM (active) and 17.2 µM (active); `CC1CC(=O)O1` (stereo not given): “inactive”.
The result for `CC(C)=CC1C(C(=O)OCc2cccc(Oc3ccccc3)c2)C1(C)C` (stereo not given) reads “inactive”.
As to `CC(C)(c1ccccc1)c1ccc(O)c(C(C)(C)c2ccccc2)c1`, the Potency result is “inactive”.
Regarding `O=C1C(Cl)=C(Cl)C(=O)c2ccccc21`, the Potency was 61.3 µM (active) and 38.6 µM (active).
Next, `Cc1cccc(N=Nc2ccc(N(C)C)cc2)c1`: “inactive”.
Consider `CC(C)(C#N)N=NC(C)(C)C#N`, for which the Potency result is “inactive”.
The result for `COP(=S)(OC)Oc1ccc(Sc2ccc(OP(=S)(OC)OC)cc2)cc1` reads “inactive”.
